High-throughput results from PubChem BioAssay.
HT1080-NT tox: kills 2HG-producing HT-1080-NT fibrosarcoma cells. HT-1080-NT fibrosarcoma viability, CellTiter-Glo ATP luminescence, 48 h. Potency, µM (titrated, usually from 46.1 µM), without a hit: top-dose activity, negative = less viability, most hits filed as cytotoxic. 360,000 compounds, 1.6% hits;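 further: NT is the 2HG producing partner of a matched IDH1 knockdown line; 0% = DMSO-treated cells and -100% = media-only wells without cells; nearly all actives have a fitted effect of over 55% in size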
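Viability by CellTiter-Glo luminescence after 48 h compound exposure at 37C of HT-1080-NT cells (750/well, RPMI, 5% FBS). % activity scaled between DMSO wells and medium-only wells, then curve-fitted and categorized by curve class.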
HT1080 IDH1KD tx: kills HT-1080 cells with IDH1 knockdown | 360,000 compounds, 2% hits | HT-1080 IDH1 knockdown viability, ATP luminescence, 48 h | Potency, µM (doses to about 46.1 µM), inactives show at the top dose activity, negative = toxicity, hits mostly cytotoxic;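 further: 0% = DMSO wells and -100% = cell-free medium wells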
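Using the IDH1-knockdown HT-1080 line run in the same batch and compound series as the NT line, viability after 48 h at 37 °C was determined by CellTiter-Glo luminescence and expressed as % activity.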
DT40 TDP1 no CPT: qHTS for Inhibitors of human tyrosyl-DNA phosphodiesterase 1 (TDP1): qHTS in cells in absence of CPT; DT40 Tdp1-/- hTDP1 cells, no CPT, ATP luminescence, 48 h; Potency, µM (doses to about 46.2 µM), without a hit: at the highest dose activity change, negative = growth inhibition, most hits filed as inhibitors; 420,000 compounds, 15% hits; further: nearly all actives have a fitted effect of over 55% in size
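Growth of hTDP1-complemented DT40 Tdp1-knockout cells is measured by ATP luminescence after at least 48 hr compound exposure at 37 °C, with DMSO substituting for the 20 nM CPT used in the parallel screen.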
KB-3-1 tox: kills parental KB-3-1 adenocarcinoma cells. KB-3-1 viability, CellTiter-Glo ATP luminescence, 72 h. 400,000 compounds, 1.4% hits. AID 1347075. Potency, µM (series often up to 46.1 µM), most hits filed as cytotoxic; further: nearly all actives have a fitted effect of over 60% in size
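Here the drug-naive KB-3-1 line serves as comparator for MDR sub-line selectivity; cells received compound titrations, 72 h at 37 °C, then CellTiter-Glo readout.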
DT40 TDP1 CPT: DT40-hTDP1 cell growth loss with CPT | AID 686979 | chicken DT40 Tdp1-/-;hTDP1 cells + 20 nM CPT, ATP luminescence, 48 h | 420,000 compounds, 12% hits | Potency, µM (titrated, usually from 46.2 µM), without a hit: top-dose activity change, negative = growth inhibition, hits mostly inhibitors; further: nearly all actives have a fitted effect of over 55% in size
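Cell growth measured by CellTiter-Glo luminescence after a minimum 48 h, 37 C compound exposure with 20 nM CPT in Tdp1-knockout DT40 cells stably expressing hTDP1, seeded 400/well; qHTS titration format.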
KB-V1 cytotox: KB-V1 MDR subline cytotoxicity. 400,000 compounds, 3.4% hits. KB-V1 MDR cells viability, CellTiter-Glo, 72 h. Potency, µM (doses to about 46.1 µM), hits mostly cytotoxic; further: nearly all actives have a fitted effect of over 60% in size
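KB-V1 MDR subline cells in DMEM (phenol-red free, 10% FBS) exposed to compounds in qHTS concentration series for 72 h at 37 degrees C. Viability read by CellTiter-Glo luminescence; concentration-effect curves fitted after normalization and correction.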
* = called active by the depositor; i = inactive; ? = inconclusive; . = not tested or not shown; [ ] = dose if it differs, or a comment. The list is not random: actives were taken first. Their share in the collection is about 19%. The call rests on the fitted dose curve; in most records, active means well fitted curve in the direction sought with a large enough effect; inconclusive means small, poorly fitted or top-dose-only effect, or another doubt; inactive means no such curve, though single readings can be large; an effect the other way counts as inactive or inconclusive. Unless noted, on the % scale 0 is the no-effect control and ±100 the full control effect; potency means the concentration at half of the fitted maximal effect.

SMILES	HT1080-NT tox	HT1080 IDH1KD tx	DT40 TDP1 no CPT	KB-3-1 tox	DT40 TDP1 CPT	KB-V1 cytotox
COc1ccc(OC)c(CCNC(=O)c2cnn(-c3ccccc3)c2-n2cccc2)c1	.	.	1.84µM*	i	23.1µM*	i
Fc1ccc(-c2cc(C(F)(F)F)nc(N3CCCCC3)n2)cc1	-0.4%	-0.7%	4.6%	i	-44.1%	i
O=C(O)c1ccc(N/N=C/c2ccnc3ccccc23)cc1	-3.3%	-6.2%	-29.0%	i	-29.2%	i
COCC(=O)N1CCC2CC1c1cc(Cl)ccc12 (centres undefined)	6.5%	4.6%	-15.1%	i	-1.1%	i
CC(=O)c1ccc(NC(=O)CC2Nc3cccc4cccc(c34)NC2=O)cc1 (centres undefined)	-13.3%	-0.9%	16.4µM*	i	18.4µM*	?
CC(C)(C)NCC(O)COc1c(F)cc(Br)cc1F (centres undefined)	8.5%	0.2%	-10.6%	i	-1.4%	i
NC(=O)CC(NC(=O)c1ccc(Br)cc1)c1ccc(NC2CCCCCC2)c([N+](=O)[O-])c1 (centres undefined)	11.7%	-0.5%	16.4µM*	?	16.4µM*	i
CCOC(=O)N1CCN(C(=O)c2ccccc2N(Cc2ccccc2)S(=O)(=O)c2ccccc2)CC1	-20.6%	-20.1%	20.6µM*	?	20.6µM*	i
CC(C)(C)OC(=O)C[C@H]1C/C=C\C[C@H](CC(=O)N(CCO)Cc2ccccc2)C(=O)N[C@@H](c2ccccc2)COC1=O	-8.8%	1.4%	?	i	?	i
Clc1ccc2c(c1)C=Nc1c(NCc3ccccc3)ncnc1O2	0.2%	-0.7%	-12.4%	i	-16.5%	i
CC1(C(=O)NS(=O)(=O)c2ccc(Br)cc2)CCN1C(=O)CCc1cccs1 (centres undefined)	24.5%	3.6%	-2.1%	i	-22.0%	i
Cc1nc2nc(C)c(NS(=O)(=O)c3ccc(F)cc3)c(=O)n2[nH]1	.	.	15.8%	i	8.9%	i
COc1ccccc1NC(=O)c1c(NCc2ccc(C)o2)sc2c1CCC(C)C2 (centres undefined)	.	.	?	i	18.4µM*	i
COc1ccc(/C=N/NC(=O)c2nn(-c3ccc(C)c(C)c3)c(=O)c3ccccc23)cc1	-9.3%	-10.0%	3.26µM*	i	9.2µM*	i
CC(C)[C@H](NC(=O)Nc1ccc(Oc2ccccc2)cc1)C(=O)O	0.7%	6.4%	13µM*	i	11.6µM*	i
C[C@]1(Cn2ccnn2)[C@H](C(=O)O)N2C(=O)C[C@H]2S1(=O)=O	.	.	-14.7%	.	6.8%	.
O=C(N/N=C/c1cccc(OC(=O)c2cccc(Br)c2)c1)c1cccnc1	4.3%	-1.7%	-2.6%	?	0.7%	i
Cc1nc2cc(C(=O)NCCC3=CCCCC3)ccc2n1-c1ccc(Br)cc1	.	.	?	i	?	i
COC1CC(=O)C2OC(c3ccccc3)OCC2O1 (centres undefined)	0.2%	2.1%	4.5%	i	-0.2%	i
C/C(=N\NC(=S)NC1CCCCC1)c1ccccc1	8.1%	2.0%	29.1µM*	16.4µM*	?	i
CC(=O)c1c(C)[nH]c(C(=O)CSc2nnc(-c3ccccc3)o2)c1C	-5.1%	-13.2%	14.6µM*	i	16.4µM*	i
CCCN(CC(=O)Nc1ccccc1C)C(=O)c1cccc(-n2cnnn2)c1	5.2%	4.4%	13.4%	i	11.7%	i
COc1ccccc1C(=O)NC1(C(F)(F)F)C(=O)Nc2c1c(=O)[nH]c(=O)n2-c1ccccc1 (centres undefined)	.	.	-6.4%	i	-0.5%	i
O=C(C[N+]1(CC#Cc2ccccc2)CCCCC1)c1ccc(Cl)cc1	-6.5%	-5.7%	3.66µM*	i	11.6µM*	i
O=C(NCCCN1CCN(c2cccc(Cl)c2)CC1)c1ccc2nc(Cc3ccccc3)oc2c1	.	.	14.6µM*	14.6µM*	23.1µM*	?
SMILES	HT1080-NT tox	HT1080 IDH1KD tx	DT40 TDP1 no CPT	KB-3-1 tox	DT40 TDP1 CPT	KB-V1 cytotox
Cc1ccccc1CC(=O)Nc1cccc(S(=O)(=O)N2CCCC2)c1	10.6%	8.2%	10.6%	i	-8.3%	i
CC1(C)S[C@@H]2C(C(=O)O)NC(=O)N2C1C(=O)O (some centres undefined)	.	.	-6.2%	i	2.5%	i
COc1ccccc1-c1nn2c(-c3cc(C)[nH]n3)nnc2s1	.	.	7.94µM*	i	8.91µM*	i
CCC1(c2ccccc2)NC(=O)N(CC(=O)N2CCc3ccccc32)C1=O (centres undefined)	-1.1%	-0.1%	-23.0%	i	?	11.6µM*
COC(=O)c1ccc(NC(=S)NC2c3ccccc3CC2O)cc1 (centres undefined)	-4.2%	-2.1%	-6.9%	i	-11.5%	i
Cc1cc(C)c(NC(=O)c2cccs2)c(C)c1NC(=O)c1cccs1	-2.3%	-9.5%	-0.2%	i	-2.8%	i
CCc1ccc(CNC(=O)c2ccc(Cn3c(=O)c4cccn4c4cccnc43)cc2)cc1	.	.	0.461µM*	i	?	i
Cc1cccc(NC(=O)C(=O)NCC(c2cccnc2)N2CCc3ccccc3C2)c1C (centres undefined)	.	.	16.4µM*	?	16.4µM*	i
CCOc1cccc2sc(NC(=O)c3ccc(S(=O)(=O)N4CCCCC4)cc3)nc12	.	.	-5.9%	i	?	i
CCOc1cc(C(=O)OCC(=O)Nc2c(C)cccc2C)ccc1OCC(=O)N1CCOCC1	4.1%	3.4%	-21.6%	i	10.4%	i
CCCCN(C)CCNC(=S)Nc1ccc2nc(N3CCN(CC)CC3)cc(C)c2c1	18.4µM*	29.1µM*	?	i	?	i
Fc1ccccc1/C=C1\CCCC2=C1Nc1nnnn1C2c1ccccc1F (centres undefined)	12.6µM*	10µM*	-8.2%	i	?	i
O=[N+]([O-])c1ccc(N2CCN(Cc3cccc([N+](=O)[O-])c3)CC2)cc1	?	?	4.11µM*	i	?	i
CCCCC(=O)Nc1cc2nn(-c3ccc(OCC)cc3)nc2cc1C	.	.	-23.1%	i	-2.3%	i
CCn1c(C)c(C)c2cc(C(=O)Nc3cccc(Cl)c3)ccc21	-5.8%	-21.8%	18.4µM*	?	?	?
CCC(=O)c1ccc(Oc2nc3c(c(=O)n(C)c(=O)n3C)n2CC)cc1	-2.3%	12.9%	?	i	?	i
Cc1ccc(Cl)cc1-n1ncc2c(NCCCc3ccccc3)ncnc21	.	.	?	?	7.31µM*	?
